Targets with a hit are over-represented here; the source holds about 7,900 in all. About 0.6% of all pairs of compound and target were hits.
Experiments:
Experiment in all cases: log2 fold change, soluble protein after heating vs DMSO (PISA); higher = thermal stabilisation; K562 cells, 10 uM, 30 min; active = over 0.2 and 3.5 SD of the protein, either way, in both replicates (recomputed)
[1] = compound: C1=CC=C(C=C1)[C@H](COC2=CC3=C(C=C2)NC(=O)N3)NC(=O)C4=CC=CN(C4=O)CC5=CC(=C(C=C5)F)F
Summary of the method: (§1)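 Values are thermal stability changes relative to control samples and are taken from duplicates. They are stated as log2 fold changes. Before quantification by TMTpro 16plex LC-MS/MS with equalised channel sums, K562 cells at 2×10^6 cells/mL were treated with 10 μM compound for 30 min, heated in aliquots for 3 min across 48°C-58°C, pooled, extracted in PBS with 0.5% NP-40 at 4°C, and centrifuged at 21,000xg for 90 min to give the soluble supernatant.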

[2] = compound: CC1=C(SC2=C1C(=N[C@H](C3=NN=C(N32)C)CC(=O)N)C4=CC=C(C=C4)Cl)C
Summary of the method: as §1

[3] = compound: CC1=C2C(=CC=C1)N=C(N(C2=O)C3=CC=CC=C3C)CN4C=NC5=C(N=CN=C54)N
Summary of the method: as §1

[4] = compound: Cc1sc2c(c1C)C(c1ccc(Cl)cc1)=N[C@@H](CC(=O)OC(C)(C)C)c1nnc(C)n1-2
Summary of the method: as §1

[5] = compound: c1ccc([C@@H]2C[C@H]2NC2CCNCC2)cc1
Summary of the method: as §1

Measured: log2 fold change

VTI1A (UniProt Q96AJ9)
UniProt Q96AJ9, sequence (Q96AJ9 whole entry, looked up): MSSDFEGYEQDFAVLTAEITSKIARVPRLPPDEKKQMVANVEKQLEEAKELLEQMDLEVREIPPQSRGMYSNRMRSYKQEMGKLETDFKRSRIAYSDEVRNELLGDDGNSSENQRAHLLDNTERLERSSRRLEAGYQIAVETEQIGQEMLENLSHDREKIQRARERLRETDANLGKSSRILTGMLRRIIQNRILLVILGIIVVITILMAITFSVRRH
inactive: [1] 0.032 | [2] 0.009 | [3] 0.091 | [4] -0.023 | [5] 0.07

VTI1B (UniProt Q9UEU0)
UniProt Q9UEU0, sequence (Q9UEU0 whole entry, looked up): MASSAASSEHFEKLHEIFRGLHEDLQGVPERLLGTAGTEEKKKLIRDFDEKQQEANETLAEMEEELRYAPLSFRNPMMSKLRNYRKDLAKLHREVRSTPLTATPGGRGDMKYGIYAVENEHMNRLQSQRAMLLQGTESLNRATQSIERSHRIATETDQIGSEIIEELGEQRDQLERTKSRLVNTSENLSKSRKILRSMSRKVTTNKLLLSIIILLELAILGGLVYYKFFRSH
inactive: [1] 0.015 | [2] -0.002 | [3] 0.045 | [4] -0.032 | [5] 0.02

XPO6 (UniProt Q96QU8)
UniProt Q96QU8, sequence (Q96QU8 whole entry, looked up): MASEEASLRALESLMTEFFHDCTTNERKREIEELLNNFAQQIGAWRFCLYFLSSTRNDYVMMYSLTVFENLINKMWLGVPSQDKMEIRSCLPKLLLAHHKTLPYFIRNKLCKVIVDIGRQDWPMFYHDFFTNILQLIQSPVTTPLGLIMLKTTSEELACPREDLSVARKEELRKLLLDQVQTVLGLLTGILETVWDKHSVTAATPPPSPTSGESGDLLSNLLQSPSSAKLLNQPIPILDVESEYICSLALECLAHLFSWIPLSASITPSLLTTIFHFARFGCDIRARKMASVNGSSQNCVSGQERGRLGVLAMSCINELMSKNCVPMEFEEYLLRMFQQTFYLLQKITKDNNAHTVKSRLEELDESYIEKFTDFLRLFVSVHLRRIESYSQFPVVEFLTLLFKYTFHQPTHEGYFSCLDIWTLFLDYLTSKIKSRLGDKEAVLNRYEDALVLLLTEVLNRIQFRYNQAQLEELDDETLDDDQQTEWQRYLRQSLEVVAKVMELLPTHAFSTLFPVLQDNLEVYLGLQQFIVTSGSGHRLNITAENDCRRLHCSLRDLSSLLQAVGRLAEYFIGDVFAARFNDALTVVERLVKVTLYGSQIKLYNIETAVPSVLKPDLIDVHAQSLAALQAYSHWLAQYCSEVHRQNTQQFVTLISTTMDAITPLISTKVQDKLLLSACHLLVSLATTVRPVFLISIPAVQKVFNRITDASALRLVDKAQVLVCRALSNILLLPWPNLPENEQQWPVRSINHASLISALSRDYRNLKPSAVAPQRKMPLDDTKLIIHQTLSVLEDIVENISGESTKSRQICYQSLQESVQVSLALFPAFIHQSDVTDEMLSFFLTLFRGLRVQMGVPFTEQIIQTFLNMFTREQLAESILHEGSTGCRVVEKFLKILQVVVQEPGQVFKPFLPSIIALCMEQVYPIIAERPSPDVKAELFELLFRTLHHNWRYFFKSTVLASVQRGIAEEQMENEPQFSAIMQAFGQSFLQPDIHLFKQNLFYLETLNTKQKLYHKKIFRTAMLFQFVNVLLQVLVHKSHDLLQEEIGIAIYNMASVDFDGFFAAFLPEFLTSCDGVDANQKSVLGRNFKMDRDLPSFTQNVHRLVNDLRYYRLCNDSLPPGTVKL
inactive: [1] 0.35 | [2] 0.019 | [3] 0.082 | [4] 0.015 | [5] -0.072

VPS72 isoform 2 (UniProt Q15906)
UniProt Q15906, sequence (Q15906 whole entry, looked up): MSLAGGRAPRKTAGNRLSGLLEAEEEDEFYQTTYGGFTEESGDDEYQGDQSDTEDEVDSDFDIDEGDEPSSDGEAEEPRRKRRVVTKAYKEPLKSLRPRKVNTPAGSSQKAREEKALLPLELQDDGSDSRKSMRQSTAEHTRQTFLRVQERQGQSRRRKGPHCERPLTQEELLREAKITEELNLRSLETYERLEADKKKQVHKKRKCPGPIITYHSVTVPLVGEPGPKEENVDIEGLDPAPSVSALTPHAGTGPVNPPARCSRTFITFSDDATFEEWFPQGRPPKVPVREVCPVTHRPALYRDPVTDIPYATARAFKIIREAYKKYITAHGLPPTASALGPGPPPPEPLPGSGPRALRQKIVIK
inactive: [1] 0.123 | [2] -0.106 | [3] 0.055 | [4] 0.05 | [5] -0.013

VWA8 (UniProt A3KMH1)
UniProt A3KMH1, sequence (A3KMH1 whole entry, looked up): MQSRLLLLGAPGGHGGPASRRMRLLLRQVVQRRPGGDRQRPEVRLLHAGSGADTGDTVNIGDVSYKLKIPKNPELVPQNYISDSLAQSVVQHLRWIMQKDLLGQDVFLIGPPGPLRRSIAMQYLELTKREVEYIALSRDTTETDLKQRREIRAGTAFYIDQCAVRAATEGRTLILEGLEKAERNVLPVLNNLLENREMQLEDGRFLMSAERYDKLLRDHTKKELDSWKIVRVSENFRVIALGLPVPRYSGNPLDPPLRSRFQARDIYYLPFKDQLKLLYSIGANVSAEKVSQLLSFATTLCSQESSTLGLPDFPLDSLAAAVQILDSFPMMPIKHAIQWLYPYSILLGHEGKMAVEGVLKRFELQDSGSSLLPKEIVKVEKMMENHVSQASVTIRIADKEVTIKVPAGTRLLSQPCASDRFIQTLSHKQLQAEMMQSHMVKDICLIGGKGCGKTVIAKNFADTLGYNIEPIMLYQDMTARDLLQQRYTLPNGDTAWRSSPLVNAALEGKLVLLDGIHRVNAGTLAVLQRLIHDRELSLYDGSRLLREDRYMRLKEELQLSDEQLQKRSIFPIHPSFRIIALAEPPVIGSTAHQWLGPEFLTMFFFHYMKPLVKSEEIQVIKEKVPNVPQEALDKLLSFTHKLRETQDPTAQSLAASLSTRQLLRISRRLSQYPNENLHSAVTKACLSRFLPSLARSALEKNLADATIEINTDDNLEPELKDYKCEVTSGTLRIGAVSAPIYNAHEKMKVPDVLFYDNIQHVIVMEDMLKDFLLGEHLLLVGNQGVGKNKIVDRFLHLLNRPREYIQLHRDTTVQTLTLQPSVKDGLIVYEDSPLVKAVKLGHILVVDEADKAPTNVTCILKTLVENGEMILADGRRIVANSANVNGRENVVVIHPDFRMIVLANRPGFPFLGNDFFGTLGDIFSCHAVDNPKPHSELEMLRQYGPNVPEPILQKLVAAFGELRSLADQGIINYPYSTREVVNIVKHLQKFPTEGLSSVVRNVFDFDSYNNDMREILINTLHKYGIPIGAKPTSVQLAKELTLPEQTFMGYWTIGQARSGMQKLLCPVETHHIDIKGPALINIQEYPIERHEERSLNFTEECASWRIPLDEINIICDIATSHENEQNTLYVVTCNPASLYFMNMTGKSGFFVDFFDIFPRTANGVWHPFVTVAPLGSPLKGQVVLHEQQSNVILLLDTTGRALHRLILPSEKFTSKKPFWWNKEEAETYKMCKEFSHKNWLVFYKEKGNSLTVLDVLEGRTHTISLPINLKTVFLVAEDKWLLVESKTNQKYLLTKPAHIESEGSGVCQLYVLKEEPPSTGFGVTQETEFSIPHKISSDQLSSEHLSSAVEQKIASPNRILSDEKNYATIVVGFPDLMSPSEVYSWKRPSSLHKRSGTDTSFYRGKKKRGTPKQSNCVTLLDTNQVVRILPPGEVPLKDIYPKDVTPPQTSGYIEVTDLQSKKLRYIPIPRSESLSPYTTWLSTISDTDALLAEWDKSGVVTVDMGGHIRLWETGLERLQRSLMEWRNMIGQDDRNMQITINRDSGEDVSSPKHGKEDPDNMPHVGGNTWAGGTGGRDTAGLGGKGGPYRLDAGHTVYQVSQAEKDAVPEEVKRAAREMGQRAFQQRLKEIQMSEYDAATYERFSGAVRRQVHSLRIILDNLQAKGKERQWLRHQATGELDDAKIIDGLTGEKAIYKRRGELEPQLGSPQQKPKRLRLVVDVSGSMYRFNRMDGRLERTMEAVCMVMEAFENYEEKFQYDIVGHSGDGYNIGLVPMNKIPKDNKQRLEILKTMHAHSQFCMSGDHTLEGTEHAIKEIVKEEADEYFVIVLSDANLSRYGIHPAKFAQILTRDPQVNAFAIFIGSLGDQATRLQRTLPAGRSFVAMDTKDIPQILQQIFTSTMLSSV
inactive: [1] -0.03 | [2] 0.023 | [3] 0.091 | [4] -0.044 | [5] -0.052

TRMT2A (UniProt Q8IZ69)
UniProt Q8IZ69, sequence (Q8IZ69 whole entry, looked up): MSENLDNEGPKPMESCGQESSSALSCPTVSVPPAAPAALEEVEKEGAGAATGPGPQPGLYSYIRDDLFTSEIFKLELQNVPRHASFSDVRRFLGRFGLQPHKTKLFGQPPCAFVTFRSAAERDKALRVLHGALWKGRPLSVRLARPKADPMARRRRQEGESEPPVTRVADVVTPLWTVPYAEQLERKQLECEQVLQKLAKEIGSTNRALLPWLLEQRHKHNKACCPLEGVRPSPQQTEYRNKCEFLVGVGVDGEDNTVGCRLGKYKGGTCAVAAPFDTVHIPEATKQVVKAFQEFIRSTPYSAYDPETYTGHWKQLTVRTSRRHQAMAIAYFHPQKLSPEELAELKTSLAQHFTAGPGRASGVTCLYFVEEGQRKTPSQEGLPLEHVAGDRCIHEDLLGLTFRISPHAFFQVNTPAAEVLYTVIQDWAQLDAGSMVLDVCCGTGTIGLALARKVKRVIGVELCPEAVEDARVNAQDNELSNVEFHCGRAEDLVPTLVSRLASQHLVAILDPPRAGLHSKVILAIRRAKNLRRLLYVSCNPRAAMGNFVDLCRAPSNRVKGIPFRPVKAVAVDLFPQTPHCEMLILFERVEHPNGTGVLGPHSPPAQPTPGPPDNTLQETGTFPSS
inactive: [1] -0.008 | [2] -0.042 | [3] -0.026 | [4] 0.1 | [5] 0.058

— the supplement of paper PMC10849652
